Bioassay records deposited in PubChem BioAssay by National Center for Advancing Translational Sciences (NCATS).
An excerpt weighted towards active compounds, which were near 7.9% of everything screened.
HT1080 IDH1KD tx = toxicity to HT-1080 IDH1 knockdown cells (counter line) | HT-1080 IDH1 knockdown viability, ATP luminescence, 48 h | Potency, µM (doses to about 46.1 µM), inactives show at the top dose activity, negative = toxicity, hits mostly cytotoxic | 360,000 compounds, 2% hits;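 note: 0% = DMSO wells and -100% = cell-free medium wells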
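IDH1KD HT-1080 cells, 750/well, RPMI + 5% FBS; compound pinned after 2 h settling; 48 h, 37 °C; CellTiter-Glo luminescence; % activity normalised to DMSO and no-cell wells; curves fitted, classed by r2 and efficacy.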
HT1080-NT tox = kills 2HG-producing HT-1080-NT fibrosarcoma cells; HT-1080-NT fibrosarcoma viability, CellTiter-Glo ATP luminescence, 48 h; 360,000 compounds, 1.6% hits; Potency, µM (doses to about 46.1 µM), for inactives: at the highest dose activity, negative = less viability, most hits filed as cytotoxic;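 note: NT is the 2HG producing partner of a matched IDH1 knockdown line; 0% = DMSO-treated cells and -100% = media-only wells without cells; nearly all actives have a fitted effect of over 55% in size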
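HT-1080-NT; 750 cells/well; 5% FBS RPMI; 48 h compound, 37 degrees C; CellTiter-Glo luminescence; curve fitting and curve-class assignment.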
MCF10A rerep = induces DNA re-replication in MCF 10a normal breast cells; Potency, µM (highest dose often 46.1 µM), for the others: at the highest dose activity, positive = re-replication, usual class: activators; AID 624296; 350,000 compounds, 2.9% hits; MCF 10A DNA re-replication, Hoechst nuclear intensity, 48 h; note: % of control where 0% means no effect; nearly all actives have a fitted effect of over 50% in size
KB-V1 cytotox = kills drug-selected multidrug resistant KB-V1 cells | KB-V1 MDR cells viability, CellTiter-Glo, 72 h | 400,000 compounds, 3.4% hits | Potency, µM (series often up to 46.1 µM), most hits filed as cytotoxic; note: % is set by controls: 0 for no effect and ±100 for the full control effect; nearly all actives have a fitted effect of over 60% in size
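qHTS viability screen in drug-selected KB-V1 MDR cells: 72 h compound treatment at 37 degrees C, ATP luminescence end point.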
KB-3-1 tox = kills parental KB-3-1 adenocarcinoma cells | KB-3-1 viability, CellTiter-Glo ATP luminescence, 72 h | Potency, µM (doses to about 46.1 µM), usual class: cytotoxic | 400,000 compounds, 1.4% hits; note: % is set by controls: 0 for no effect and ±100 for the full control effect; nearly all actives have a fitted effect of over 60% in size
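KB-3-1 parental drug-naive adenocarcinoma cells in DMEM/10% FBS, incubated 72 h at 37 C with pin-transferred compounds across a concentration series. Viability by CellTiter-Glo luminescence; concentration-response curves fitted after normalization.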
SW480 rerep = inducers of DNA re-replication in SW480 colon cancer cells. SW480 DNA re-replication, Hoechst DNA content imaging, 48 h. AID 624297. 340,000 compounds, 1.8% hits. Potency, µM (series often up to 46.1 µM), without a hit: at the top dose re-replication activation, hits mostly activators; note: % of control where 0% means no effect; nearly all actives have a fitted effect of over 55% in size
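Treated cells incubate 48 hr (37 C, 5% CO2), are stained 40 min with Hoechst, and nuclear fluorescence is enumerated; a rise in nuclei with high DNA signal marks re-replication.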
Numbers without * were called inactive; i = inactive; ? = inconclusive; . = no result given; [ ] = dose if it differs, or a comment. Calls come from the whole dose curve; as a rule, active = well fitted curve in the direction sought with a large enough effect; inconclusive = small, poorly fitted or top-dose-only effect, or another doubt; inactive = no such curve, though single readings can be large; an effect the other way counts as inactive or inconclusive. Potency is the fitted concentration of half-maximal effect.

SMILES	HT1080 IDH1KD tx	HT1080-NT tox	MCF10A rerep	KB-V1 cytotox	KB-3-1 tox	SW480 rerep
CCSc1nnc(NC(=O)c2ccc(C)o2)s1	9%	15%	2%	18µM*	i	-2%
COc1ccccc1-c1nn2c(-c3ccco3)nnc2s1	-17%	-3%	19%	10µM*	i	-9%
O=C(O)c1ccc(/C=N/Nc2ccc(F)cc2F)cc1	5.2µM*	3.3µM*	5%	i	i	-9%
Cc1cc(NC(=O)c2ccco2)ccc1NC(=O)c1ccco1	-26%	?	-2%	23µM*	?	-5%
CC1CCN(c2ccc(NC(=O)Cc3ccccc3)cc2)CC1	-1%	-1%	0%	i	i	2%
CCOc1ccc(NC(=O)CC2C(=O)N(c3cccc(C)c3)C(=O)N2CCC2=CCCCC2)cc1 (stereo not given)	.	.	.	?	i	.
CC(=O)c1ccc(OCCCC(=O)Nc2cccc(S(=O)(=O)N(C)C)c2)cc1	-7%	-2%	2%	13µM*	?	-1%
COC(=O)c1sccc1NC(=O)Cn1nnc(-c2ccc(C)cc2)n1	0%	6%	3%	21µM*	i	-5%
COc1ccc(/C=C2\SC(=S)N(CCCC(=O)N3CCOCC3)C2=O)cc1	-15%	-6%	?	?	23µM*	?
CC1=C(c2ccccc2)C(=S)NC(C)(C)C1	33µM*	-10%	0%	i	i	-9%
OC(c1cccc(Cl)c1)c1nc(-c2csc3ccccc23)cs1 (stereo not given)	?	?	.	i	i	.
COc1ccc(-c2nc3ccc(C)cn3c2Cc2cccc(Cl)c2)cc1OC	18µM*	?	.	?	i	.
Cc1ccc(F)cc1NC(=O)C1C2CCC(O2)C1C(=O)O (stereo not given)	-5%	6%	0%	i	i	-1%
O=C(Nc1ccc2c(c1)OCO2)c1ccc(Br)c(S(=O)(=O)N2CCCC2)c1	-12%	-5%	17%	5.2µM*	?	-7%
CC1CCCC(NC(=O)COC(=O)/C=C/c2ccco2)C1C (stereo not given)	3%	1%[9.24 µM]	-6%	?	i	-5%
COc1cc(C2CC(=O)N(c3ccc(C)cc3)C(=O)C2)cc(OC)c1OC	?	3.3µM*	6.5µM*	4.6µM*	4.6µM*	3.7µM*
CCCCN1CC(N(C)CCN(C)C)CS1(=O)=O (stereo not given)	12%	3%	.	i	i	.
C=CC[n+]1cccc2cccc(O)c21	.	.	.	i	i	.
COc1cccc(CNC(=O)c2cccn2-c2nnc(N3CCCC3)s2)c1	.	.	.	i	i	.
Cc1ccc(C)c(CN2CCC(CNC(=O)Nc3ccc(Cl)cc3)CC2)c1	-13%	-1%	2%	?	?	-17%
CC(=O)n1c2ccccc2c2nc3ccccc3nc21	10%	13%	-6%	i	i	7%
CC(C)c1ccc(C(=O)Nc2ccc(N3CCOCC3)cc2)cc1	?	?	23µM*	i	?	?
CC(C)c1cccc(NC(=O)COC(=O)c2ccccc2OCc2cccc(Br)c2)c1	.	.	.	i	?	.
CNc1snc(C)c1C(=O)OCC(=O)N(C)c1ccccc1	1%	12%	-6%	i	i	-8%
CC(C)(C)c1ccc(/C=N/Nc2ccc(C(=O)O)cc2)cc1	-3%	-4%	?	i	i	16%
SMILES	HT1080 IDH1KD tx	HT1080-NT tox	MCF10A rerep	KB-V1 cytotox	KB-3-1 tox	SW480 rerep
CC(C)OCc1cc(CN2CCN(c3ccccc3)CC2)c(O)c2ncccc12	.	.	.	6.5µM*	?	.
Cn1c(Oc2ccc(Cl)cc2)nc2c1c(=O)n(Cc1ccc(F)cc1)c(=O)n2C	.	.	.	i	i	.
O=C(Nc1ccc(Cl)cc1)c1csc(-c2ccccc2)n1	2%	-8%	23µM*	?	i	19%
COc1ccc(NC(=O)C2(C)CCN2C(=O)Cc2ccc(Cl)cc2Cl)cc1OC (stereo not given)	1%	4%	.	?	i	.
Cc1onc(-c2ccccc2Cl)c1C(=O)N1CCCC1	-5%	-2%	-1%	i	i	30%
Cc1ccc(NC(=S)NNC(=O)c2nnn(-c3ccccc3)c2C)cc1	-4%	-13%	-75%	21µM*	i	71%
O=C1CC(N2CCN(c3nc4ccccc4s3)CC2)C(=O)N1c1cccc(F)c1 (stereo not given)	-2%	11%	5%	i	18µM*	-22%
Cc1cc(C)nc(Nc2nc(C(N)CCc3ccccc3)cs2)n1 (stereo not given)	?	?	.	?	i	.
O=C(CN1CCN(C(=O)c2ccc(OCc3cn4ccccc4n3)cc2)CC1)Nc1cccc(F)c1	-14%	7.3µM*	8%	i	i	-5%
COc1cc(C(=O)NCc2ccc(S(N)(=O)=O)cc2)ccc1OCC(=O)N1CCOCC1	21%	10%	-8%	i	i	-11%
COC(=O)CCn1c(C)cc(C(=O)COc2ccccc2C(N)=O)c1C	?	-18%	3%	?	i	-7%
CCN(CC)CCn1c(NCc2nc3ccccc3n2Cc2ccccc2)nc2ccccc21	11µM*	?	23µM*	i	i	?
CCCCNC(=O)CSc1nc2cc(OC)c(OC)cc2c(=O)n1Cc1ccc(OC)cc1	15%	11%	6%	2.1µM*	i	-5%
COC(=O)c1[nH]c2ccc(F)cc2c1NS(=O)(=O)c1ccc(OC)cc1	?	5.2µM*	7.3µM*	7.3µM*	2.6µM*	4.6µM*
S=C1SCN(Cc2cccs2)CN1Cc1cccs1	-9%	-6%	.	i	?	.
Cc1ccc(-c2cnc(N3CCC(C(N)=O)CC3)s2)cc1	.	.	.	i	i	.
